The test system of assay [1] is Klebsiella pneumoniae. The following applies: Concentration 32 ug.mL-1; ASSAY_TEST Inhibition of Bacterial Growth; detection method Absorption (OD600); MEDIA CAMHB; plate type 384well; NBS; CORNING #3640; time 18 hr.
The subject of assay [2] is Candida albicans. The following applies: 32 ug/mL.
The subject of assay [3] is Cryptococcus neoformans. The following applies: Concentration 32 ug.mL-1; ASSAY_TEST Inhibition of Fungal Growth; detection method Resazurin; Absorption (OD600-OD570); plate type 384well; NBS; CORNING #3640. On the technique in general: The colour change of resazurin is a common sign of viable cells or microbes.

Results with a measured potency or affinity are listed apart.

In general, Inhibition refers to the relative decrease from the control value, in per cent. For `O=C(NN=CC[C@@H]1[C@@H](COC2CCCCO2)[C@H](OC2CCCCO2)C[C@@H]1O)c1ccncc1` (some centres not stated), the Inhibition in assay [1] was 4.99%; in assay [2], 1.39%; in assay [3], -44.06%.

On to `O=C(NN=CC[C@@H]1[C@@H](/C=C/[C@@H](O)CCc2ccccc2)[C@H](O)C[C@@H]1O)c1ccncc1`, for which the Inhibition was 16.12% in assay [1], -1.24% in assay [2] and -90.23% in assay [3].

Turning to `O=C(N/N=C/[C@@H]1C[C@H](CO)[C@@H]2CCC[C@@H]21)c1ccncc1`, the results for the Inhibition in assay [1], in assay [2] and in assay [3] were 17.88%, 0.02% and -36.93%, respectively.

As for `O=C(NN=C[C@H]1[C@H]2CC(O)OC[C@H]2C[C@H]1O)c1ccncc1` (some centres not stated), the Inhibition in assay [1] is 2.56%; in assay [2] it was 3.89%; in assay [3], -80.47%.

On to `O=C1C[C@@H]2[C@@H](C=NNC(=O)c3ccncc3)[C@@H](C[C@H]2Cl)O1`, for which the values for the Inhibition in assay [1], in assay [2] and in assay [3] were 20.62%, 2.47% and -98.94%, respectively.

Turning to `O=C(NNC(=O)c1ccc([N+](=O)[O-])cc1C(=O)O)c1ccncc1`, the Inhibition was 17.92% in assay [1], 3.64% in assay [2] and -51.18% in assay [3].

For the compound `COC(=O)CCCCCC[C@@H]1[C@@H](/C=N/NC(=O)c2ccncc2)[C@H](O)C[C@@H]1O`, the Inhibition was 5.87% in assay [1], 0.11% in assay [2] and -95.51% in assay [3].

In the case of `O=C(N/N=C1/C[C@@H]2[C@H](COC(c3ccccc3)(c3ccccc3)c3ccccc3)C[C@H](COC(c3ccccc3)(c3ccccc3)c3ccccc3)[C@@H]2C1)c1ccncc1`, the values for the Inhibition in assay [1], in assay [2] and in assay [3] were -5.52%, 2.84% and -17.15%, respectively.

Turning to `O=C(N/N=C1/C2C[C@H]3C(C2C(=O)O)[C@@H]13)c1ccncc1` (some centres not stated), the Inhibition in assay [1] is 8.85%; in assay [2], 0.22%; in assay [3] it was -16.35%.

The record behind these values is ChEMBL document CHEMBL4513156, “CO-ADD screening of NCPRI (Romania) compounds”.
